# rCAG binder: binders of r(CAG) RNA repeats, primary screen, biochemical, fluorescence; 370,000 compounds, 1.3% hits; r(CAG) RNA repeat, TO-PRO-1 dye displacement fluorescence; inhibition, % at 3 µM;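 active = inhibition above the plate cutoff, the mean of all test compounds on that plate plus 3 SD, cut at about 35% in these data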;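 also: 0% = DMSO alone and 100% = 100 µM mitoxantrone as full dye displacement; higher means more dye released from RNA so lower well fluorescence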
# PG9 Ab binder: binders of HIV-1 gp120 antibody PG9, primary screen, biochemical, TR-FRET. HIV-1 gp120 / PG9 antibody interaction. TR-FRET gp120-PG9 antibody binding. inhibition, % at 6.7 µM. 360,000 compounds, 0.43% hits. AID 624416, 2012; in the data active = inhibition above about 8.5%
# Exocytosis inh: LAMP-1 surface exposure blockers, TALL-104 cells – cell-based, flow cytometry, MLPCN library, primary screen; TALL-104 LAMP-1 surface exposure; cells stimulated with thapsigargin and PMA; inhibition, % at 10 µM; 360,000 compounds, 0.66% hits;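 active = inhibition above about 55%, limit read from the data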
# ABCB6 inh MLPCN: ABCB6 transporter inhibitors, primary screen, K562-ABCB6 cells, flow cytometry, MLPCN library | ATP-binding cassette sub-family B member 6 (Homo sapiens), Q9NP58 | K562-ABCB6 porphyrin accumulation, 1 h; hits give low values | AID 602162, 2011 | 360,000 compounds, 0.19% hits | fluorescence ratio to DMSO, % at 10 µM;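 active = fluorescence ratio to DMSO below 75%, the collection mean minus 3 SD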;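 also: signal is porphyrin accumulated inside mitochondria; 100% equals median channel fluorescence of DMSO control wells; lower ratio means ABCB6 inhibition with less porphyrin fluorescence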
# Target sequence (Q9NP58 whole entry, looked up): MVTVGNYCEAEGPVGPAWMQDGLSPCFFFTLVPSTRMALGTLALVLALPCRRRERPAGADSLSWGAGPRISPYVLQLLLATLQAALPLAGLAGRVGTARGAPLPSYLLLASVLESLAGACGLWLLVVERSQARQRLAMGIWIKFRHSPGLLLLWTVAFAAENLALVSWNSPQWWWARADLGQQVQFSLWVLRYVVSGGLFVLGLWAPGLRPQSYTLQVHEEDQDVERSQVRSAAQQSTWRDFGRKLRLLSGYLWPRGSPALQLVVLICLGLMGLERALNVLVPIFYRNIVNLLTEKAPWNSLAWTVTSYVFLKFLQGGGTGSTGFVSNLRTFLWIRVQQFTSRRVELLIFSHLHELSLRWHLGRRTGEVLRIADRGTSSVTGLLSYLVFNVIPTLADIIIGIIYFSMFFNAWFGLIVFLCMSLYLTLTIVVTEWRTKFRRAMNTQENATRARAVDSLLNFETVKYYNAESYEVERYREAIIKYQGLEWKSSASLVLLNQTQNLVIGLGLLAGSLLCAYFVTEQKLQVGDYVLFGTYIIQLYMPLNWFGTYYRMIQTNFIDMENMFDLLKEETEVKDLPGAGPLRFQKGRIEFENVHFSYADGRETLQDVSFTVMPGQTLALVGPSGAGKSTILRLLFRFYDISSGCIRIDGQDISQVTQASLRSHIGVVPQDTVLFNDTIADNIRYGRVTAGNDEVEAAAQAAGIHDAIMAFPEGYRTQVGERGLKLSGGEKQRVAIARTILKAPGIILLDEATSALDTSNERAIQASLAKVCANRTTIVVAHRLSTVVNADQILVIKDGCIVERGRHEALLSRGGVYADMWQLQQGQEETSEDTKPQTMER
# rCAG binder conf: small molecules binding CAG repeat RNA – biochemical, fluorescence, confirmation | 4,300 compounds, 70% hits | AID 652065, 2013 | r(CAG) RNA repeat, TO-PRO-1 dye displacement fluorescence | shares compounds with rCAG binder | inhibition, % at 3 µM;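 active = inhibition above a per-plate cutoff, the mean inhibition of sample wells plus 3 SD, cut at about 35% in these data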;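 also: loss of TO-PRO-1 fluorescence as compound displaces dye from 1x1 AA loop RNA; 0% = DMSO only wells and 100% = 100 µM mitoxantrone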
# DNA CAG counter: displacement of TO-PRO-1 from CAG DNA duplex, counter-screen for rCAG RNA repeat binder project, biochemical, fluorescence, TO-PRO-1 dye, d(CAG) DNA oligo | shares compounds with rCAG binder | d(CAG) DNA oligo TO-PRO-1 dye displacement | inhibition, % at 3 µM | 4,300 compounds, 94% hits | AID 652068, 2013;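 active = inhibition above its plate's cutoff, the mean test-well inhibition plus 3 SD, cut at about 4.8% in these data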;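 also: 0% = DNA dye mix with DMSO and 100% = 100 µM mitoxantrone; hits displace the dye from DNA and so lower well fluorescence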
# DNA CAG DR: inhibitors of DNA CAG/GTC TO-PRO-1 complex, dose response, counter-screen for rCAG RNA repeat binder project, biochemical, fluorescence, TO-PRO-1 dye | IC50, µM | AID 686960, 2013 | DNA CAG/GTC duplex TO-PRO-1 dye displacement fluorescence | 250 compounds, 20% hits | shares compounds with rCAG binder; in the data active = IC50 below about 10 µM
# Numbers without * were called inactive; x = no result shown. Compounds with a hit are over-represented: about 2.5% of the library has one in this group of screens.
SMILES,rCAG binder,PG9 Ab binder,Exocytosis inh,ABCB6 inh MLPCN,rCAG binder conf,DNA CAG counter,others
N=c1n(CC(=O)c2ccc([N+](=O)[O-])cc2)c2ccccc2n1Cc1ccc(Cl)cc1,6,0,4,104,x,x,
CCc1ccc([C@@H]2CC=C(C(=O)O)[C@H](c3cccc(Cl)c3)N2S(=O)(=O)c2ccc(C)cc2)cc1,82*,1,-4,105,76*,36*,
COc1cccc(OC)c1C(=O)NC(=S)Nc1ccc(S(=O)(=O)Nc2nccs2)cc1,59*,-1,0,97,40*,16*,
CC(=O)Oc1cccc(C(=O)Nc2cccc(C(=O)Nc3ccccc3C(=O)O)c2)c1,56*,-3,3,109,37*,8.4*,
COc1ccc(S(=O)(=O)/N=C2/NC(=O)/C(=C/c3ccco3)S2)cc1,85*,-2,36,105,42*,11*,
COc1cc(/C=C2/SC(=S)N(Cc3ccccc3)C2=O)ccc1O,55*,-3,-4,494,35*,18*,
O=c1[nH]cc(CN2CCOCC2)c(=O)[nH]1,0,0,2,96,x,x,
CCCCC[C@@H]1C=C(C(=O)O)[C@H](c2ccc(F)cc2)N1S(=O)(=O)c1ccc(C)cc1,59*,-1,11,104,45*,14*,
CCN(CC)S(=O)(=O)c1cc(NS(=O)(=O)c2cccc(Cl)c2Cl)ccc1C,42*,-2,-2,91,41*,12*,
COc1ccc(NC(=S)N(Cc2ccc(C(=O)O)cc2)Cc2ccc(OC)c(OC)c2)cc1,9,0,-1,99,x,x,
COc1cccc(N(C(=O)CCl)C(C(=O)NCCc2ccccc2)c2cccs2)c1 (stereo unspecified),3,-1,14,104,x,x,
CCOc1cc(/C=C(/C#N)c2ccc(F)cc2)ccc1OCc1ccc(C(=O)O)o1,69*,-2,5,90,68*,29*,
Cc1onc(-c2c(F)cccc2Cl)c1C(=O)Nc1cccc(S(=O)(=O)N2CCOCC2)c1,4,1,1,101,x,x,
O=C1c2ccccc2C(O)(c2ccccc2)N1c1ccc([N+](=O)[O-])cc1Cl (stereo unspecified),40*,1,0,106,40*,10*,
CC(=O)OC(C)C1C2=C(C(=O)CC1(C)O)C(=O)c1c(ccc(-c3ccc4c(c3O)C(=O)C3=C(C4=O)C(C(C)OC(C)=O)C(C)(O)CC3=O)c1O)C2=O (stereo unspecified),59*,-1,-8,109,67*,34*,DNA CAG DR=8*
COc1ccc(NC(=O)Cn2ncn3nc(-c4ccc(OC)cc4)cc3c2=O)cc1,2,0,-2,100,x,x,
COc1ccc2c(c1OC)C(=O)N1C2SC[C@H]1C(=O)NC1CC1 (stereo partly specified),2,-2,-3,100,x,x,
Cc1ccc(-c2cc(C(=O)NN=Cc3cccc4ccccc34)[nH]n2)cc1C,20,x,x,x,x,x,
CC1=C(C(=O)OC2CCCCC2)C(c2ccc(F)cc2)NC(=O)N1 (stereo unspecified),-6,-2,-13,98,x,x,
Oc1c(N=Nc2nn[nH]n2)ccc2ccccc12,47*,-8,15,106,61*,30*,
CCN(CC)c1ccc(/C=N/NC(=O)c2nnn(-c3nonc3N)c2-c2ccc(C)cc2)cc1,9,3,-6,95,x,x,
COc1ccccc1NS(=O)(=O)c1ccc(C)c(NS(=O)(=O)c2cc(C(=O)O)cc(C)c2C)c1,42*,1,4,100,20,7.3*,
O=C(CCNC(=O)c1ccc([N+](=O)[O-])cc1)Nc1ccc(F)cc1F,-1,1,7,106,x,x,
CC(=O)c1ccc(N2CCN(C(=O)c3ccc4c(=O)[nH]c5c(C(=O)NC6CCCC6)sc(=S)n5c4c3)CC2)cc1,28,-1,x,x,x,x,
CC(C)(C)S(=O)N1Cc2cc(C(=O)O)nc(-c3cccc(-c4cc5ccccc5o4)c3)c2[C@H]1CCO (stereo partly specified),39*,-2,-2,106,35*,13*,
SMILES,rCAG binder,PG9 Ab binder,Exocytosis inh,ABCB6 inh MLPCN,rCAG binder conf,DNA CAG counter,others
O=C(O)CN1C(=O)/C(=C\c2cc(Br)ccc2OCc2ccc(Cl)cc2)SC1=S,88*,-2,-10,95,94*,74*,
COC(=O)c1nn(-c2cccc(C)c2)c2nnc(Cc3ccc(C)cc3)c(=O)n12,-1,0,2,98,x,x,
O=[N+]([O-])c1cc(S(=O)(=O)Nc2cccc(C(F)(F)F)c2)ccc1-n1nnc2ccccc21,78*,-1,-2,98,69*,33*,
Cc1cccc(S(=O)(=O)Nc2nc3ccccc3nc2NCc2ccco2)c1,44*,-2,-5,96,32,7.3*,
COc1ccc(CN2CN3Cc4cc(OC)ccc4C3CS2(=O)=O)cc1 (stereo unspecified),5,x,x,x,x,x,
Cc1sc2nc(SCC(=O)OC(C)C)n(C)c(=O)c2c1C,-1,-1,-2,95,x,x,
O=C(O)c1cc(S(=O)(=O)Nc2cc(Cl)ccc2Oc2ccccc2)ccc1O,72*,0,14,100,67*,31*,
CC(C)(C)OC(=O)[C@H](Cc1ccccc1)NC(=O)c1ncn2c1c(=O)[nH]c1ccc(Br)cc12,2,8,-9,90,x,x,
COc1cccc([C@@H]2CC=C(C(=O)O)[C@H](c3ccccc3F)N2S(=O)(=O)c2ccc(C)cc2)c1,41*,-1,-7,104,37*,9.0*,
COc1ccccc1OCCCOc1cccc(/C=C2\SC(=O)NC2=O)c1,78*,-2,4,99,83*,51*,
COc1ccc(CCn2c(O)cc3nn(-c4nc5ccccc5s4)c(=O)c-3c2C)cc1,67*,-4,-4,97,84*,51*,
Cc1cn([C@H]2C[C@H](O)[C@@H](CCC(=O)NCCc3cccs3)O2)c(=O)[nH]c1=O,1,2,-2,101,x,x,
COc1cccc2sc(Nc3nc(-c4ccncc4)cs3)nc12,38*,-3,-1,100,21,14*,
O=[N+]([O-])c1ccc2c(c1)C(N1CCN(CCO)CC1)Cc1ccc(F)cc1S2 (stereo unspecified),-1,1,16,108,x,x,
O=c1[nH]c2ccccc2c2ccc(Cl)cc12,6,0,-5,97,x,x,

# High-throughput results: PubChem BioAssay, several laboratories
